According to the supplement of paper PMC12669032:

Experiments:
Assay in all cases: growth AUC relative to DMSO control (median of replicates) (fraction); higher = more growth (less inhibition), active = hit call of the paper
Conditions in all cases: 20 µM; 24 h;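 active = AUC reduced over 20% with Padj below 0.05 in at least 2 of 3 replicates; inactive = otherwise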
Akkermansia muciniphila = test system: Akkermansia muciniphila
Procedure, shortened: (§1)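 Gut bacterial monocultures were grown anaerobically at 37 °C in mGAM from a starting OD600 of 0.05 with 20 µM compound (1% DMSO), in round-bottom 96-well plates under pierced gas-permeable seals, and OD600 was read hourly for 24 h. With the minimum OD set to 0, area under the growth curve was normalised to the plate median of solvent-only wells, or to row and column medians on the industrial chemical plate. Each value is the median of three biological replicates grown on separate days.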

Bacteroides caccae = test system: Bacteroides caccae
Procedure, shortened: as §1

Bacteroides clarus = test system: Bacteroides clarus
Procedure, shortened: as §1

Bacteroides dorei = test system: Bacteroides dorei
Procedure, shortened: as §1

Bacteroides stercoris = test system: Bacteroides stercoris
Procedure, shortened: as §1

[1] = test system: Bacteroides thetaiotaomicron
Procedure, shortened: as §1

Bacteroides uniformis = test system: Bacteroides uniformis
Procedure, shortened: as §1

[2] = test system: Bifidobacterium longum subsp. longum
Procedure, shortened: as §1

Clostridium difficile = test system: Clostridium difficile
Procedure, shortened: as §1

Collinsella aerofaciens = test system: Collinsella aerofaciens
Procedure, shortened: as §1

Coprococcus comes = test system: Coprococcus comes
Procedure, shortened: as §1

Escherichia coli ED1a = test system: Escherichia coli ED1a
Procedure, shortened: as §1

Escherichia coli IAI1 = test system: Escherichia coli IAI1
Procedure, shortened: as §1

Eubacterium rectale = test system: Eubacterium rectale
Procedure, shortened: as §1

[3] = test system: Fusobacterium nucleatum subsp. animalis
Procedure, shortened: as §1

Lactobacillus gasseri = test system: Lactobacillus gasseri
Procedure, shortened: as §1

Lactobacillus paracasei = test system: Lactobacillus paracasei
Procedure, shortened: as §1

Odoribacter splanchnicus = test system: Odoribacter splanchnicus
Procedure, shortened: as §1

[4] = test system: Parabacteroides distasonis
Procedure, shortened: as §1

Parabacteroides merdae = test system: Parabacteroides merdae
Procedure, shortened: as §1

Measured: growth AUC

O=C(O)c1cc(Cl)ccc1Cl
inactive: Akkermansia muciniphila 0.97 | Bacteroides caccae 0.998 | Bacteroides clarus 0.989 | Bacteroides dorei 0.961 | Bacteroides stercoris 0.89 | [1] 1 | Bacteroides uniformis 1.03 | [2] 1.17 | Clostridium difficile 1.02 | Collinsella aerofaciens 0.952 | Coprococcus comes 0.994 | Escherichia coli ED1a 0.97 | Escherichia coli IAI1 0.984 | Eubacterium rectale 1.02 | [3] 0.994 | Lactobacillus gasseri 0.869 | Lactobacillus paracasei 0.934 | Odoribacter splanchnicus 1.08 | [4] 0.978 | Parabacteroides merdae 0.96

Cc1cc(C)nc(Nc2ccccc2)n1
inactive: Akkermansia muciniphila 0.869 | Bacteroides caccae 0.98 | Bacteroides clarus 0.957 | Bacteroides dorei 1 | Bacteroides stercoris 0.987 | [1] 0.957 | Bacteroides uniformis 0.97 | [2] 1 | Clostridium difficile 0.983 | Collinsella aerofaciens 0.999 | Coprococcus comes 0.986 | Escherichia coli ED1a 1.01 | Escherichia coli IAI1 0.974 | Eubacterium rectale 0.983 | [3] 1.01 | Lactobacillus gasseri 1.09 | Lactobacillus paracasei 0.988 | Odoribacter splanchnicus 0.965 | [4] 1 | Parabacteroides merdae 0.971

COP(=S)(OC)Oc1ccc(S(C)=O)c(C)c1 (stereo not given)
inactive: Akkermansia muciniphila 0.88 | Bacteroides caccae 1.02 | Bacteroides clarus 1.01 | Bacteroides dorei 1.03 | Bacteroides stercoris 1.16 | [1] 0.962 | Bacteroides uniformis 1.03 | [2] 1.02 | Clostridium difficile 1.01 | Collinsella aerofaciens 1.03 | Coprococcus comes 1.04 | Escherichia coli ED1a 0.975 | Escherichia coli IAI1 1.04 | Eubacterium rectale 1.06 | [3] 1.02 | Lactobacillus gasseri 1.02 | Lactobacillus paracasei 1.01 | Odoribacter splanchnicus 0.979 | [4] 1.03 | Parabacteroides merdae 0.988

CN1COCN(Cc2cnc(Cl)s2)/C1=N/[N+](=O)[O-]
inactive: Akkermansia muciniphila 0.919 | Bacteroides caccae 1 | Bacteroides clarus 0.976 | Bacteroides dorei 0.932 | Bacteroides stercoris 1.03 | [1] 0.999 | Bacteroides uniformis 0.988 | [2] 0.984 | Clostridium difficile 1.01 | Collinsella aerofaciens 1.02 | Coprococcus comes 0.965 | Escherichia coli ED1a 0.987 | Escherichia coli IAI1 0.97 | Eubacterium rectale 0.953 | [3] 0.958 | Lactobacillus gasseri 1.04 | Lactobacillus paracasei 0.913 | Odoribacter splanchnicus 0.999 | [4] 0.991 | Parabacteroides merdae 0.994

O=C(O)CCCOc1ccc(Cl)cc1Cl
inactive: Akkermansia muciniphila 0.929 | Bacteroides caccae 1.04 | Bacteroides clarus 0.978 | Bacteroides dorei 1.02 | Bacteroides stercoris 0.922 | [1] 1.02 | Bacteroides uniformis 1.07 | [2] 1.06 | Clostridium difficile 1.01 | Collinsella aerofaciens 0.984 | Coprococcus comes 1.05 | Escherichia coli ED1a 0.984 | Escherichia coli IAI1 0.981 | Eubacterium rectale 1.18 | [3] 0.933 | Lactobacillus gasseri 1.01 | Lactobacillus paracasei 1 | Odoribacter splanchnicus 1.11 | [4] 0.919 | Parabacteroides merdae 0.979

Nc1nc(N)nc(N)n1
inactive: Akkermansia muciniphila 0.956 | Bacteroides caccae 1.02 | Bacteroides clarus 0.881 | Bacteroides dorei 1.03 | [1] 0.968 | Bacteroides uniformis 0.972 | [2] 1.15 | Clostridium difficile 0.989 | Collinsella aerofaciens 1.03 | Coprococcus comes 0.978 | Escherichia coli ED1a 0.991 | Escherichia coli IAI1 1.02 | Eubacterium rectale 0.944 | [3] 1 | Lactobacillus gasseri 1.01 | Lactobacillus paracasei 1.05 | [4] 1.23 | Parabacteroides merdae 0.981
active: Bacteroides stercoris 0.792 | Odoribacter splanchnicus 0.119

O=S(=O)(Oc1ccc(Cl)cc1)c1ccc(Cl)cc1
inactive: Akkermansia muciniphila 1.09 | Bacteroides caccae 0.97 | Bacteroides clarus 0.998 | Bacteroides dorei 0.812 | Bacteroides stercoris 0.973 | [1] 0.972 | Bacteroides uniformis 0.995 | [2] 1.02 | Clostridium difficile 1.01 | Collinsella aerofaciens 0.961 | Coprococcus comes 1.01 | Escherichia coli ED1a 0.971 | Escherichia coli IAI1 1 | Eubacterium rectale 1.08 | [3] 1.09 | Lactobacillus gasseri 0.84 | Lactobacillus paracasei 0.926 | Odoribacter splanchnicus 0.983 | Parabacteroides merdae 0.945
active: [4] 0.761

CC(C)[C@@H](Nc1ccc(C(F)(F)F)cc1Cl)C(=O)OC(C#N)c1cccc(Oc2ccccc2)c1 (stereo not given in full)
inactive: Akkermansia muciniphila 1.09 | Bacteroides caccae 1.02 | Bacteroides clarus 1.04 | Bacteroides dorei 1.04 | Bacteroides stercoris 1.01 | [1] 0.994 | Bacteroides uniformis 1.01 | [2] 1.02 | Clostridium difficile 1.04 | Collinsella aerofaciens 0.933 | Coprococcus comes 0.988 | Escherichia coli ED1a 1 | Escherichia coli IAI1 1.05 | Eubacterium rectale 1.04 | [3] 1.06 | Lactobacillus gasseri 1.02 | Lactobacillus paracasei 1.04 | Odoribacter splanchnicus 1.05 | [4] 1.09 | Parabacteroides merdae 1.03

CCOCN(C(=O)CCl)c1c(C)cccc1CC
inactive: Akkermansia muciniphila 0.969 | Bacteroides caccae 1.01 | Bacteroides clarus 0.995 | Bacteroides dorei 1.04 | Bacteroides stercoris 1 | [1] 0.967 | Bacteroides uniformis 0.968 | [2] 0.986 | Clostridium difficile 0.983 | Collinsella aerofaciens 1.03 | Coprococcus comes 1.01 | Escherichia coli ED1a 1 | Escherichia coli IAI1 1.04 | Eubacterium rectale 0.983 | [3] 1.04 | Lactobacillus gasseri 1.03 | Lactobacillus paracasei 1.05 | Odoribacter splanchnicus 1.01 | [4] 1.03 | Parabacteroides merdae 0.974

CNC(=O)Oc1cc(C)c(N(C)C)c(C)c1
inactive: Akkermansia muciniphila 1.02 | Bacteroides caccae 1.03 | Bacteroides clarus 0.971 | Bacteroides dorei 1.04 | Bacteroides stercoris 0.852 | [1] 0.995 | Bacteroides uniformis 1 | [2] 0.991 | Clostridium difficile 1.1 | Collinsella aerofaciens 0.995 | Coprococcus comes 1.01 | Escherichia coli ED1a 0.982 | Escherichia coli IAI1 0.978 | Eubacterium rectale 1 | [3] 0.952 | Lactobacillus gasseri 0.998 | Lactobacillus paracasei 0.953 | Odoribacter splanchnicus 1.08 | [4] 0.988 | Parabacteroides merdae 0.997

CC1CNC(=S)N1 (stereo not given)
inactive: Akkermansia muciniphila 1 | Bacteroides caccae 1.03 | Bacteroides clarus 1.03 | Bacteroides dorei 1.04 | Bacteroides stercoris 1.09 | [1] 1 | Bacteroides uniformis 1 | [2] 1.01 | Clostridium difficile 1.06 | Collinsella aerofaciens 1.04 | Coprococcus comes 1.03 | Escherichia coli ED1a 1.01 | Escherichia coli IAI1 1.06 | Eubacterium rectale 1.06 | [3] 1.05 | Lactobacillus gasseri 0.989 | Lactobacillus paracasei 1.06 | Odoribacter splanchnicus 1.02 | [4] 0.983 | Parabacteroides merdae 1.02

CCOc1ccc(C(C)(C)COCc2cccc(Oc3ccccc3)c2)cc1
inactive: Akkermansia muciniphila 1.08 | Bacteroides caccae 0.967 | Bacteroides clarus 1.03 | Bacteroides dorei 0.967 | Bacteroides stercoris 0.792 | [1] 0.958 | Bacteroides uniformis 1.05 | [2] 1.48 | Clostridium difficile 1.04 | Collinsella aerofaciens 0.967 | Coprococcus comes 1 | Escherichia coli ED1a 0.991 | Escherichia coli IAI1 0.982 | Eubacterium rectale 1.06 | [3] 0.972 | Lactobacillus gasseri 0.918 | Lactobacillus paracasei 1.04 | Odoribacter splanchnicus 1.07 | [4] 0.987 | Parabacteroides merdae 0.992

Cc1cc(C)nc(NC(=O)NS(=O)(=O)c2ccccc2C(=O)OC2COC2)n1
active: [1] 0.752
inactive: Akkermansia muciniphila 1.03 | Bacteroides caccae 0.952 | Bacteroides clarus 0.973 | Bacteroides dorei 0.945 | Bacteroides stercoris 1.04 | Bacteroides uniformis 1.03 | [2] 0.858 | Clostridium difficile 1.05 | Collinsella aerofaciens 0.98 | Coprococcus comes 0.97 | Escherichia coli ED1a 0.986 | Escherichia coli IAI1 0.983 | Eubacterium rectale 1.07 | [3] 1.02 | Lactobacillus gasseri 0.884 | Lactobacillus paracasei 1.08 | Odoribacter splanchnicus 1.01 | [4] 1.02 | Parabacteroides merdae 0.997

CCN(Cc1ccc(Cl)nc1)/C(=C/[N+](=O)[O-])NC
inactive: Akkermansia muciniphila 0.913 | Bacteroides caccae 0.991 | Bacteroides clarus 0.991 | Bacteroides dorei 0.975 | Bacteroides stercoris 0.939 | [1] 0.972 | Bacteroides uniformis 1.01 | [2] 0.983 | Clostridium difficile 0.981 | Collinsella aerofaciens 0.976 | Coprococcus comes 0.959 | Escherichia coli ED1a 1.04 | Escherichia coli IAI1 0.987 | Eubacterium rectale 0.948 | [3] 0.928 | Lactobacillus gasseri 0.966 | Lactobacillus paracasei 0.992 | Odoribacter splanchnicus 0.95 | [4] 1.04 | Parabacteroides merdae 0.989

COP(=O)(OC)Oc1ccc([N+](=O)[O-])cc1
inactive: Akkermansia muciniphila 1.17 | Bacteroides caccae 0.989 | Bacteroides clarus 1.03 | Bacteroides dorei 1.02 | Bacteroides stercoris 1.01 | [1] 0.991 | Bacteroides uniformis 1 | [2] 1.07 | Clostridium difficile 1.04 | Collinsella aerofaciens 0.948 | Coprococcus comes 1.07 | Escherichia coli ED1a 1.03 | Escherichia coli IAI1 0.996 | Eubacterium rectale 1.17 | [3] 1.09 | Lactobacillus gasseri 0.998 | Lactobacillus paracasei 1.02 | Odoribacter splanchnicus 0.954 | [4] 0.981 | Parabacteroides merdae 1.02

COC(=O)c1ccccc1S(=O)(=O)NC(=O)Nc1nc(C)cc(C)n1
inactive: Akkermansia muciniphila 1.07 | Bacteroides caccae 0.962 | Bacteroides clarus 0.988 | Bacteroides dorei 0.968 | Bacteroides stercoris 0.859 | [1] 0.979 | Bacteroides uniformis 1.02 | [2] 1.1 | Clostridium difficile 1 | Collinsella aerofaciens 0.949 | Coprococcus comes 1 | Escherichia coli ED1a 0.993 | Escherichia coli IAI1 0.985 | Eubacterium rectale 1.07 | [3] 1 | Lactobacillus gasseri 0.94 | Lactobacillus paracasei 0.948 | Odoribacter splanchnicus 1.07 | [4] 1.04 | Parabacteroides merdae 0.987
